PubChem BioAssay AID1766 (National Center for Advancing Translational Sciences (NCATS), 2009)
Among all 290,000 compounds or so, fewer than 10 were called active. Roughly 3% stayed inconclusive and do not appear here. Calls come from the whole dose curve; as a rule, active = well fitted curve in the direction sought with a large enough effect in the polarisation (not every such curve was filed as active); inconclusive = small, poorly fitted or top-dose-only effect, or effect the other way, or a change in a side signal; inactive = no such curve, though single readings can be large or run the other way; the % refers to the polarisation. The list is a sample of the results.

experiment: qHTS Assay for Inhibitors Targeting the Menin-MLL Interaction in MLL Related Leukemias: Competition With Fluorescein Labeled MLL-derived Peptide; conditions: Fluorescence polarization, fluorescein-MLL peptide displacement from menin; series mostly up to 61.4 µM; note: % of control where 0% means no effect
From the text: qHTS Assay for Inhibitors Targeting the Menin-MLL Interaction in MLL Related Leukemias NIH Chemical Genomics Center [NCGC] NIH Molecular Libraries Probe Centers Network [MLPCN] MLPCN Grant: MH084875-01A1 Assay Submitter (PI): Jolanta Grembecka, Tomasz Cierpicki, University of Virginia Translocations of the MLL (Mixed Lineage Leukemia) gene are frequently found in human leukemias affecting both children and adults. Fusion of MLL to one of more than 60 genes results in generation of oncogenic proteins upregulating Hox genes, which are vital to blood cell development. Patients harboring fusion of the MLL gene suffer from aggressive leukemias and respond poorly to available therapies. All of the oncogenic fusion proteins have a preserved N-terminal fragment of MLL that has been identified to interact with menin. It has been recently discovered that association with menin is critical to the leukemogenic activity of the MLL fusion oncoproteins. Selective targeting of the menin-MLL interaction could provide an attractive therapeutic approach to develop novel drugs for MLL-related leukemias. Small molecules blocking the menin-MLL interaction should reverse the oncogenic potential of MLL fusion proteins. We have developed and optimized a fluorescence polarization-based assay for the identification of Menin-MLL inhibitors. The assay was run employing two different MLL-derived peptides. The present assay uses a 12 amino acid peptide labeled with fluorescein at its N-terminus. This peptide consists of the menin high affinity binding motif from MLL and is potently bound by menin. Another peptide with a mutated sequence, labeled with Texas Red, was used in parallel as a less stringent screen for inhibitors.
The Menin protein, the MLL-wild type (w.t.) derived peptide (N-terminal 12 amino acids), the MLL-derived peptide labeled with Texas Red and the MLL-w.t. peptide labeled with Fluorescein were kindly supplied by laboratory of Dr. Jolanta Grembecka, University of Virginia. All protein and peptide solutions were stored in single use aliquots at -80C. The Eu3+ Cyrptate-conjugated mouse monoclonal antibody anti-6 Histidine (Eu3+-AB) and the Streptavidin-XL665 conjugate (XL665) were purchased from Cisbio International (Bedford, MA). All antibody and XL665 conjugate solution stocks were stored in single use aliquots at -20C. The Buffer components for all assays were purchased from Sigma-Aldrich (St. Louis, MO) and Invitrogen (Carlsbad, CA). FP Assay Reagents: 1. FP reaction buffer: 50 mM Tris-HCl pH 7.5, 50 mM NaCl, 1mM DTT. Before use, 0.05% BSA is added. 2. Menin protein, MLL-w.t. labeled with fluorescein, MLL-mutant peptide labeled with texas red. Stored in singe use aliquots at -80C. 3. MLL-w.t. unlabeled peptide as positive control: 10 uM final in FP buffer. FP Assay Procedure: 1. Prepare Menin at 200 nM, MLL-w.t.-fluorescein at 25 nM, and MLL-mutant-texas red at 50 nM mixture in FP buffer. 2. Prepare Menin at 200 nM, MLL-w.t.-fluorescein at 25 nM, MLL-mutant-texas red at 50 nM, and 10 uM MLL-w.t. unlabeled mixture in FP buffer. 3. Prepare MLL-w.t.-fluorescein at 25 nM and MLL-mutant-texas red at 50 nM mixture in FP buffer. 3. Dispense 4 ul per well of reagent in step 1 in columns 2, 4 - 48 in a black 1536 well plate, dispense 4 ul per well of reagents from steps 2 and 3 in columns 1 and 3 respectively. Incubate plate at ambient for 15 minutes. 4. Transfer 23 nl per well of compound to plate and incubate at ambient for 1 hr. 5. Read fluorescence polarization for each label using the PerkinElmer Envision. Envision protocol for fluorescein: FITC FP Dual Enh Mirror, Excitation filter 480, Emission filter (1) P-pol 535, Emission filter (2) S-pol 535 Envision protocol for texas red: FP Dual Enh Mirror, Excitation filter 555, Emission filter (1) P-pol 632, Emission filter (2) S-pol 632

FP activity change, inactive:
CCOc1ccc(N(C(=O)c2snc(C(N)=O)c2N)C(C(=O)NCC2CCCO2)c2c[nH]c3ccccc23)cc1 (stereo not given), O=C1OC2(CCCCC2)CC2=C1C1O[C@](c3ccsc3)(Cc3ccccc31)O2 6.24% [at 11.7 µM], O=C(c1noc2c1CCCC2)N1CCc2ccccc2C1, O=C(Nc1ccc(Br)cc1F)C1CC(=O)N(C2CCCCC2)C1 (stereo not given), O=C(Nc1cccc(Br)c1)c1ccc2snnc2c1, CCn1nnnc1SCC(=O)Nc1ccc(N(C)C)cc1, CC(C)CN(CC(C)C)C(=O)CN1c2cccc3cccc(c23)S1(=O)=O, Cc1c(C)n(Cc2ccc(Cl)cc2)c2ccc(C(=O)NCCCN3CCOCC3)cc12, COc1ccc(/C=C/c2noc(-c3ccccc3OC(C)=O)n2)cc1, COc1ccc(C)cc1Nc1n[n+](-c2ccccc2)c(-c2cccc(Cl)c2Cl)s1, CN(Cc1ccccc1)C(=O)C1CCCN(c2ncnc3c2nc2n3CCCCC2)C1 (stereo not given), C[n+]1cc(-c2ccccc2)oc1-c1ccccc1, CS(=O)(=O)Nc1ccccc1N=C(c1ccccc1)c1ccccc1, O=S1(=O)CCOC[C@H](CC2CCCCC2)N1Cc1ccc(F)cc1, Cc1cc(C)n2nc(CNS(=O)(=O)c3c(F)c(F)c(F)c(F)c3F)nc2n1, Cc1ccc(-c2ncc(Cl)cc2-c2ccc(S(C)(=O)=O)cc2)cn1, CCc1ccccc1NC(=S)Nc1cc(OC)c(NC(=O)C(C)C)cc1OC, CC(=O)Oc1ccc(-c2cccc(C(=O)N3CCCCC3)c2)cc1, O=P(O)(O)OC[C@H](O)CO, CCOCCCNC(=O)C1(O)c2cc(Br)ccc2NC(=O)N1c1ccc(C)c(C)c1 (stereo not given), COC(=O)C1(C)NC(c2ccc(F)cc2)C2C(=O)N(c3ccccc3)C(=O)C21 (stereo not given), Cc1cccc(OCCC(=O)Nc2ccccc2C(N)=O)c1, COc1ccc2c(C(=O)c3ccc(C)cc3)n(CCC(N)=O)[n+]([O-])c2c1, Cc1ccc(N2CCN(C(=O)c3cccs3)CC2)c(C)c1, c1ccc(-c2ccc(OCCN3CCOCC3)cc2)cc1, COc1ccc(N(CC(=O)NCCSCc2cccc(Cl)c2)S(C)(=O)=O)cc1, COc1ccc(C(=O)O/N=C(\N)c2ccccn2)cc1[N+](=O)[O-], NS(=O)(=O)c1ccc2nc(NC(=O)C3=COCCO3)sc2c1, COc1ccc(N2CCN(C(=O)c3cccs3)CC2)cc1, CS(=O)(=O)N1CCCC(C(=O)Nc2ccccc2C(F)(F)F)C1 (stereo not given)
